Source: PubChem BioAssay (NCI)
The panel holds about 83,000 compounds, 20% with a hit somewhere; the sample as a whole holds those more often.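 Each cell line was grown in a 96-well plate and treated with one concentration of compound for 48 hours. Values below 10 were considered active.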 A number with no mark means an inactive call. Calls of active or inactive are those of the source.

What was measured:
Experiment in all cases: NCI-60 one-dose screen, 48 h (100 = growth as untreated, 0 = no growth, -100 = all killed)
Settings in all cases: 10 µM unless noted
[1] = test system: SR leukemia
[2] = test system: RPMI-8226 leukemia
[3] = test system: OVCAR-8 ovarian
[4] = test system: OVCAR-5 ovarian
[5] = test system: OVCAR-4 ovarian
[6] = test system: SK-OV-3 ovarian
[7] = test system: IGROV1 ovarian
[8] = test system: OVCAR-3 ovarian
[9] = test system: HS 578T breast
[10] = test system: NCI/ADR-RES ovarian
[11] = test system: T-47D breast
[12] = test system: BT-549 breast
[13] = test system: MDA-MB-435 melanoma
[14] = test system: SW-620 colon
[15] = test system: MCF7 breast
[16] = test system: HCT-116 colon
[17] = test system: HCC-2998 colon
[18] = test system: KM12 colon

Row | Structure (SMILES) | growth [1] | growth [2] | growth [3] | growth [4] [%] | growth [5] | growth [6] | growth [7] | growth [8] | growth [9] | growth [10] | growth [11] | growth [12] | growth [13] | growth [14] | growth [15] | growth [16] | growth [17] | growth [18]
1 | Cc1cccc2c3c(sc12)C(c1ccc(Cl)cc1)c1c(nc(CC(=O)Nc2ccccc2)[nH]c1=O)O3 (stereo unspecified) | 58.1% | 73.9% | 85.6% | 81.6 | 90.3% | 73.3% | 21% | 30.5% | 60.1% | 26.7% | 47.9% | 77.1% | 9.37% (active) | 40.9% | 38.1% | 37.7% | 85.7% | 37.7%
2 | COc1ccc(NC(=O)CSc2nnc(-c3ccc4nc(-c5ccccc5)[nH]c4c3)o2)cc1 | 91.2% | 79.1% | 101% | 101 | 100% | 108% | 92.9% | 110% | 105% | 101% | 94.7% | 93.5% | 100% | 104% | 86.2% | 102% | 114% | 99.4%
3 | COc1ccccc1-n1cc(C#N)c(N)c1C(=O)c1ccc(C)cc1 | 49.4% | 99.7% | 95% | 103 | 103% | 93.5% | 84.6% | 94.6% | 85.6% | 60.2% | 82.1% | 83.9% | 5.3% (active) | 52.4% | 51.3% | 76.8% | 80.9% | 59.6%
4 | COc1cc(/C=C2\C(=O)Nc3ccccc32)ccc1OCc1ccc(Cl)cc1 | 93.8% | 97.5% | 102% | 101 | 99.1% | 111% | 102% | 106% | 105% | 100% | 107% | 109% | 106% | 96.6% | 69.5% | 86.9% | 123% | 99.6%
5 | CCO/C=N/C1=C(C#N)C(c2ccc(Cl)cc2)c2sc3c(CC)cccc3c2O1 (stereo unspecified) | 18% | 9.39% (active) | 28.5% | 36.9 | 76.5% | 58.2% | 23% | -20.5% (active) | 18.4% | 14.9% | 26.9% | 59.6% | -43.2% (active) | 32.3% | 16.2% | 23.1% | 23.6% | 15.3%
6 | CCn1c(SCC(=O)Nc2cccc(C(=O)/C=C/c3ccc(C)cc3)c2)nc2ccccc2c1=O | 56.4% | 7.2% (active) | 90.9% | 97.6 | 80% | 110% | 77.1% | 43.9% | 101% | 91% | 70.7% | 93.3% | 75.4% | 51.4% | 19.7% | 10.8% | 78.7% | 77.4%
7 | NS(=O)(=O)c1ccc(Nc2nc(Nc3ccccc3)nc3nnc(SCC(=O)NC4CCCCC4)n23)cc1 | 97.7% | 105% | 99.8% | 105 | 108% | 105% | 95.5% | 119% | 102% | 112% | 104% | 104% | 110% | 106% | 100% | 99.8% | 109% | 102%
8 | NC(N)=Nc1ccc(Nc2cccc(Nc3ccc(Cl)c(C(F)(F)F)c3)c2)cn1 | -31.7% (active) | 13% | 44.7% | 73.8 | 45.4% | 77.6% | 33.4% | -30.7% (active) | 28.4% | 87.5% | 23.8% | 67.8% | 30.4% | 5.81% (active) | 2.25% (active) | 16.1% | 9.32% (active) | -38.3% (active)
9 | C=CCn1c(SCC(=O)Nc2ccc(C(=O)/C=C/c3cc(OC)c(OC)c(OC)c3)cc2)nnc1-c1c[nH]c2ccccc12 | 1.35% (active) | -35.2% (active) | 37.8% | 32.1 | 59.4% | 75.3% | -26% (active) | 6.15% (active) | 38.8% | 88.9% | 49% | 47.2% | 5.25% (active) | -0.994% (active) | -30.8% (active) | -66.1% (active) | -28% (active) | 30.4%
10 | C/C(=N\O)[C@H]1C[C@]23CC[C@]4(C)[C@H](CC[C@@H]5[C@@]6(C)CC/C(=N/O)C(C)(C)[C@@H]6CC[C@]54C)[C@H]2[C@H](C)C1(C)OC3 | 98.7% | 124% | 106% | 105 | 82.8% | 122% | 86.2% | 113% | 104% | 113% | 108% | 107% | 97.2% | 99.9% | 93.3% | 97.2% | 115% | 102%
11 | CCOc1ccccc1NC1=C(Cl)C(=O)c2nc(C)ccc2C1=O | -12.8% (active) | -35.1% (active) | 0.93% (active) | 40.8 | -92% (active) | 85.3% | -57.5% (active) | -98.9% (active) | 1.05% (active) | -9.58% (active) | -40% (active) | 44.4% | -85.7% (active) | -66.7% (active) | -59.7% (active) | -79.4% (active) | 20.3% | 60.8%
12 | Oc1cccc2ccc(-c3nnc(SCc4ccc(O)c5ncccc45)n3-c3ccccc3)nc12 | 31.2% | 15.6% | 6.56% (active) | 47.8 | 16.8% | 12.1% | 11.2% | 28.3% | 18.5% | 7.68% (active) | 9.55% (active) | 26.1% | 17% | 16.4% | 6.09% (active) | 10.5% | 28.2% | 10.9%
13 | C=C(C=O)[C@@H]1CC[C@]2(COC(C)=O)CC[C@]3(C)C(CC[C@@H]4[C@@]5(C)CC[C@H](OC(C)=O)C(C)(C)[C@@H]5CC[C@]43C)[C@@H]12 (stereo partly specified) | -25.8% (active) | -18.4% (active) | 15.3% | 15.1 | 16.2% | 50.3% | -32.8% (active) | -71.6% (active) | -11.6% (active) | 1.48% (active) | 4.4% (active) | 11.1% | -13.6% (active) | 0.204% (active) | -33.5% (active) | -58.4% (active) | -63% (active) | -40.8% (active)
14 | Cc1nc(-c2ccccc2O)ccc1C(=O)N=Nc1c(O)[nH]c2ccc(Br)cc12 | 101% | 87.9% | 97.9% | 101 | 102% | 97.7% | 89.7% | 103% | 91.6% | 99.6% | 88.9% | 102% | 102% | 95.9% | 91% | 99.1% | 123% | 98.3%
15 | COc1ccc(/C=N/NC2=NC3C(S2)N(C)C(=O)N3C)cc1 (stereo unspecified) | 6.64% (active) | 10.5% | 35.6% | 50.4 | 75.6% | 28% | 40.9% | -17.1% (active) | 0.337% (active) | 30.7% | 26.7% | 66% | -56.4% (active) | 16.1% | 15.4% | 33.5% | 67% | 20.8%
16 | O=C(NCc1ncc[nH]1)c1ccc(-c2nc3ccc4[nH]ncc4c3c3c2CCCC3)cc1 | -52.6% (active) | 45% | 16.1% | 62.1 | 14.5% | -16.8% (active) | 3.6% (active) | 3.38% (active) | -12.8% (active) | 90.2% | -3.92% (active) | 0.679% (active) | 14.6% | 5.4% (active) | 1.62% (active) | -4.57% (active) | 12.8% | 4.99% (active)
17 | CCCCCc1ccc(S(=O)(=O)Nc2cc(-c3csc(NC(=O)CN4CCN(CCO)CC4)n3)ccc2OC)cc1 | -13.2% (active) | -16.9% (active) | 82.1% | 86.1 | 72.5% | 78% | 48.9% | 13.3% | 52.8% | 88.4% | 26.8% | 88.7% | -48.6% (active) | 1.64% (active) | 6.28% (active) | -13.2% (active) | -23.4% (active) | 61.2%
